Bioassay records: PubChem, National Center for Advancing Translational Sciences (NCATS)
Lassa entry inh = inhibitors of Lassa virus binding or cell entry; AID 540256; Potency, µM (doses to about 37.9 µM), actives largely listed as inhibitors; 300,000 tested, 1.2% active; Lassa virus pseudotype entry inhibition, cell reporter; calls by dose curve; tested in HEK293 cells; further: nearly all actives have a fitted effect of over 50% in size
Vaccinia Venus = vaccinia inhibition (Venus reporter). 330,000 tested, 0.46% active. Potency, µM (series often up to 36.5 µM), actives largely listed as inhibitors. Vaccinia virus Venus reporter expression, fluorescence; calls by dose curve; tested in A549 cells; further: nearly all actives have a fitted effect of over 30% in size
FMDV inh = blocks foot and mouth disease virus; 410,000 tested, 1.2% active; Potency, µM (top dose mostly 57.9 µM), usual class: inhibitors; AID 1159524; FMDV antiviral cell-based qHTS; calls by dose curve; tested in HEK293T cells; further: read-out not given here; nearly all actives have a fitted effect of over 45% in size
VACV mCherry inh = vaccinia inhibition (mCherry reporter). Vaccinia virus mCherry reporter infection, fluorescence. Potency, µM (doses to about 36.5 µM), actives largely listed as inhibitors. 310,000 tested, 0.63% active; calls by dose curve; tested in A549 cells; further: nearly all actives have a fitted effect of over 35% in size
MARV entry inh = Marburg virus entry inhibition; Marburg virus pseudotyped entry inhibition, cell reporter; Potency, µM (series often up to 37.8 µM), usual class: inhibitors; 300,000 tested, 1.8% active; AID 540276; calls by dose curve; tested in HEK293 cells
Large screens that a line does not name were inactive; ! = a repeat was not active. This is a sample that favours compounds with a hit; in the whole collection about 3.2% have one here.

CCn1cc(C(=O)NCCc2ccc(Cl)cc2)c(=O)c2cc(S(=O)(=O)N(C)C)ccc21	none (no result: Lassa entry inh, Vaccinia Venus, VACV mCherry inh, MARV entry inh)
CC(=O)NC(c1ccc2ccccc2c1)c1ccc2cccnc2c1O (configuration not stated)	Lassa entry inh inconclusive, Vaccinia Venus inconclusive, VACV mCherry inh inconclusive, MARV entry inh inconclusive
COC(=O)[C@@H](NC(=O)C1CCCN(c2nc(C)c3ccc(C)cc3n2)C1)C(C)C (some centres not stated)	none (no result: Lassa entry inh, MARV entry inh)
Cc1cccc(NC(=O)c2cc(Cl)ccc2[N+](=O)[O-])c1	Vaccinia Venus inconclusive, VACV mCherry inh 6.3µM, MARV entry inh inconclusive
COc1ccc(C(=O)N/N=C(\C)c2ccccn2)cc1OC	Lassa entry inh 5.6µM, Vaccinia Venus inconclusive, FMDV inh inconclusive, VACV mCherry inh 2.2µM, MARV entry inh 6.3µM
O=C(COC(=O)c1ccc(F)cc1F)Nc1ccc2c(c1)OCO2	none (no result: Lassa entry inh, MARV entry inh)
CCN=c1scc(-c2ccc3c(c2)NC(=O)CO3)n1N=C1CCCC1	Lassa entry inh inconclusive, Vaccinia Venus inconclusive, FMDV inh inconclusive, VACV mCherry inh inconclusive, MARV entry inh 4µM
Cc1ccccc1CCNC(=O)c1ccc(Cl)c(S(=O)(=O)N2CC(C)OC(C)C2)c1 (configuration not stated)	Vaccinia Venus inconclusive, FMDV inh 18µM, MARV entry inh inconclusive
NNC(=O)c1cc2ccccc2cc1O	FMDV inh 6.31µM, MARV entry inh inconclusive
CC1(C)Cc2c(ccc3ccccc23)C(c2cc3ccccc3oc2=O)=N1	Lassa entry inh 13µM, MARV entry inh 5.8µM (no result: Vaccinia Venus, VACV mCherry inh)
COc1ccc(N(CC(=O)N2CCc3ccccc3C2)S(=O)(=O)c2ccccc2)cc1	MARV entry inh inconclusive
COC1=C(C)C(O)=C(C(=O)/C=C/c2ccccc2)C(=O)C1(C)C	Vaccinia Venus inconclusive, VACV mCherry inh 11.2µM (no result: Lassa entry inh, MARV entry inh)
CC(C)c1ccc(C(=O)C[N+]2(C)CCOCC2)cc1	none (no result: Lassa entry inh, FMDV inh, MARV entry inh)
Cc1ccc(C(=O)OCn2ncc(Cl)c(Cl)c2=O)cc1	Lassa entry inh 23.1µM, FMDV inh 15.8µM, MARV entry inh 14.6µM (no result: Vaccinia Venus, VACV mCherry inh)
O=S(=O)(Nc1cc(Sc2ncn[nH]2)c(O)c2ccccc12)c1ccccc1	Lassa entry inh inconclusive, Vaccinia Venus 2.51µM, FMDV inh 25.1µM, VACV mCherry inh 6.31µM, MARV entry inh inconclusive
Cc1cccc(N2CCN(C(=O)c3cn(C)c(=O)c4c3c3ccccc3n4C)CC2)c1C	Lassa entry inh 6.51µM, MARV entry inh inconclusive (no result: Vaccinia Venus, VACV mCherry inh)
CCN(CC)CCOC(=O)c1ccc(N/C=C(/C#N)c2nc(-c3ccc(OC)cc3)cs2)cc1	MARV entry inh 3.98µM
CC(=O)N[C@@H](C)C(=O)NCC1Cc2cccc(-c3ccccc3C(F)(F)F)c2O1 (some centres not stated)	none (no result: Lassa entry inh, MARV entry inh)
COc1cc2c(cc1OC)CN(c1ccc(-c3ccccc3OC)nn1)CC2	Lassa entry inh inconclusive, FMDV inh 35µM, MARV entry inh inconclusive
COC1=C(OC)C(=O)c2ccccc2C1=O	Lassa entry inh 21µM, MARV entry inh inconclusive (no result: FMDV inh)
Nn1c(C2COc3ccccc3O2)n[nH]c1=S (configuration not stated)	none (no result: Lassa entry inh, Vaccinia Venus, VACV mCherry inh, MARV entry inh)
Cc1ccc(S(=O)(=O)NC(CC(C)C)C(=O)NCC(c2ccco2)N2CCCCC2)cc1 (configuration not stated)	FMDV inh 10µM (no result: Lassa entry inh, Vaccinia Venus, VACV mCherry inh, MARV entry inh)
CCN=C1S/C(=C\c2ccc(O)c(OCC)c2)C(=O)N1CC	Lassa entry inh 13µM, Vaccinia Venus inconclusive, VACV mCherry inh inconclusive, MARV entry inh inconclusive
CC1=C(C(=O)Nc2ccc(C)cc2C)C(c2ccc[nH]2)n2ncnc2N1 (configuration not stated)	Lassa entry inh inconclusive (no result: MARV entry inh)
CCC[n+]1c2ccccc2cc2ccccc21	Lassa entry inh inconclusive, FMDV inh inconclusive, VACV mCherry inh inconclusive, MARV entry inh inconclusive
CCSc1ccc(-c2nn(-c3ccccc3)cc2/C=C(/C#N)C(=O)NC)cc1	none
Nc1ccc(C(=O)OCC(=O)N2CCc3ccccc3C2)cc1[N+](=O)[O-]	Lassa entry inh inconclusive
Cc1ccc(S(=O)(=O)N2CCN(c3ccnc4cc(Cl)ccc34)CC2)cc1	MARV entry inh 5.01µM
O=C(O)CC/C=C\CC[C@H]1[C@@H](N2CCCCC2)[C@@H](O)C[C@@H]1OCc1ccc(-c2ccccc2)cc1	none (no result: Lassa entry inh, Vaccinia Venus, VACV mCherry inh, MARV entry inh)
Cc1cnc(NC(=O)c2cc3ccccc3o2)s1	MARV entry inh 13µM
COc1ccc(CCCC(=O)NCc2ccccc2)cc1C	Lassa entry inh 8.2µM
COc1ccc(/C=N\NC(=O)c2ccc(F)cc2)cc1COc1ccccc1C(N)=O	FMDV inh inconclusive, MARV entry inh inconclusive
CN(CC(=O)Nc1cccc(F)c1)C(=O)CN1C(=O)C2CCCCC2C1=O (configuration not stated)	none (no result: Lassa entry inh, Vaccinia Venus, VACV mCherry inh, MARV entry inh)
COc1ccc(-c2cc(=O)oc3c(O)c(O)ccc23)cc1	Vaccinia Venus inconclusive, VACV mCherry inh 11µM, MARV entry inh inconclusive
O=[N+]([O-])c1cccc(N=Nc2ccc(O)cc2O)c1	Lassa entry inh inconclusive, Vaccinia Venus inconclusive, VACV mCherry inh inconclusive, MARV entry inh 2.82µM
Cc1nn(-c2ccccc2)c(Cl)c1C(=O)OCC(=O)NCCc1ccccc1	Lassa entry inh inconclusive, MARV entry inh 11.2µM
Cc1cc(O)c(Sc2ncn[nH]2)cc1NS(=O)(=O)c1ccc(Cl)cc1	none
CCn1c(-c2ccccc2F)nc2cc(C(=O)NCC3CCOCC3)cc(NC(C)=O)c21	none (no result: Lassa entry inh, MARV entry inh)
Cc1sc(N/N=C/c2cccnc2)nc1-c1ccccc1	Lassa entry inh 2.9µM, FMDV inh inconclusive, MARV entry inh inconclusive (no result: Vaccinia Venus, VACV mCherry inh)
COc1ccccc1/C=C/CN1CCCC(CCC(=O)NCc2ccccc2F)C1 (configuration not stated)	Lassa entry inh inconclusive, MARV entry inh 6.31µM
CCC(c1nnnn1CCc1ccccc1)N(Cc1ccco1)Cc1cc2c(C)ccc(C)c2[nH]c1=O (configuration not stated)	Lassa entry inh inconclusive, Vaccinia Venus inconclusive, MARV entry inh 14µM (no result: VACV mCherry inh)
CCCSc1ccc(-c2nn(-c3ccccc3)cc2/C=C(/C#N)C(=O)N2CCOCC2)cc1	Lassa entry inh inconclusive, MARV entry inh 7.08µM
Cc1ccc(Nc2nc(N)c([N+](=O)[O-])c(N3CCC(C)CC3)n2)cc1C	MARV entry inh 14.1µM
